ELG1 DNA repair = qHTS screen for small molecules that inhibit ELG1-dependent DNA repair in human embryonic kidney (HEK293T) cells expressing luciferase-tagged ELG1; HEK293T ELG1-luciferase reporter, luminescence, 16 h; DNA damage induced by 5-fluorouridine; 2.3% of 330,000 active; AID 504467, 2011; Potency, µM (doses to about 46.1 µM), inactives show top-dose activity change, negative = inhibition, most hits filed as inhibitors; note: % is set by controls: 0 for no effect and ±100 for the full control effect; nearly all actives have a fitted effect of over 55% in size
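Reporter activity after DNA damage by 5-fluorouridine is monitored. Compound-treated cells incubate 16 hr at 37 °C, then ONE-Glo is added for 30 min before luminescence reading.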
Nrf2 block = Nrf2 qHTS screen for inhibitors; A549 ARE-Fluc reporter, luciferase luminescence, 18-24 h; Potency, µM (doses to about 46 µM), for the others: at the top dose activity change, negative = inhibition, actives largely listed as inhibitors; 2.1% of 360,000 active; AID 504444, 2011; note: % is set by controls: 0 for no effect and ±100 for the full control effect; nearly all actives have a fitted effect of over 60% in size
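Two sequential reads on A549 ARE_Fluc cells exposed to compound for 18-24 h: a CellTiter-Fluor fluorescence read for viability, then a luciferase luminescence read for Nrf2/ARE activity.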
Nrf2 activator = qHTS of Nrf2 Activators; AREc32 ARE-luciferase reporter (MCF7-derived line), luminescence, 24 h; Potency, µM (series often up to 46.1 µM), inactives show at the highest dose activation, usual class: activators; 0.31% of 410,000 active; note: % of control where 0% means no effect; nearly all actives have a fitted effect of over 65% in size
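Each well held 1000 AREc32 cells, which were incubated with compound for 24 hr at 37 deg C after overnight attachment, and ARE reporter activity was quantified by firefly luciferase luminescence.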
A549 viability = Nrf2 qHTS screen for inhibitors: counterscreen for cytotoxicity; A549 ARE-Fluc cells, CellTiter-Fluor viability, 18-24 h; Potency, µM (highest dose often 46 µM), without a hit: top-dose activity change, negative = cytotoxicity, hits mostly inhibitors; 0.16% of 390,000 active; note: % is set by controls: 0 for no effect and ±100 for the full control effect
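A549 ARE-Fluc cells in 5% FBS OPTI-MEM, 5000 cells/well, rested 2 h then exposed to compounds in concentration-response for 18-24 h at 37 °C. Viability by CellTiter-Fluor fluorescence (Ex 405/Em 525) after 30 min; luciferase luminescence (BugLite, 15 min, RT) read afterwards.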
ELG1 FLuc counter = qHTS screen for small molecules that inhibit ELG1-dependent DNA repair: Hit Confirmation in Cell-Based Luciferin Assay | shares compounds with ELG1 DNA repair | cell-free firefly luciferase luminescence counter-screen, ViewLux | Potency, µM (doses to about 46.1 µM), for inactives: top-dose activity change, negative = inhibition, actives largely listed as inhibitors | 3% of 350 active | AID 624247, 2012; note: % is set by controls: 0 for no effect and ±100 for the full control effect
ELG1 Luc conf = HTS assay for small molecules that inhibit ELG1-dependent DNA repair in human embryonic kidney (HEK293T) cells expressing luciferase-tagged ELG1: Hit Confirmation | shares compounds with ELG1 DNA repair | HEK293T ELG1-luciferase levels, luminescence; cells co-treated with 5-fluorouridine | Potency, µM (titrated, usually from 46.1 µM), without a hit: top-dose activity change, negative = inhibition, most hits filed as inhibitors | 68% of 670 active; note: % is set by controls: 0 for no effect and ±100 for the full control effect; nearly all actives have a fitted effect of over 55% in size
Target sequence (Q96QE3 whole entry, looked up): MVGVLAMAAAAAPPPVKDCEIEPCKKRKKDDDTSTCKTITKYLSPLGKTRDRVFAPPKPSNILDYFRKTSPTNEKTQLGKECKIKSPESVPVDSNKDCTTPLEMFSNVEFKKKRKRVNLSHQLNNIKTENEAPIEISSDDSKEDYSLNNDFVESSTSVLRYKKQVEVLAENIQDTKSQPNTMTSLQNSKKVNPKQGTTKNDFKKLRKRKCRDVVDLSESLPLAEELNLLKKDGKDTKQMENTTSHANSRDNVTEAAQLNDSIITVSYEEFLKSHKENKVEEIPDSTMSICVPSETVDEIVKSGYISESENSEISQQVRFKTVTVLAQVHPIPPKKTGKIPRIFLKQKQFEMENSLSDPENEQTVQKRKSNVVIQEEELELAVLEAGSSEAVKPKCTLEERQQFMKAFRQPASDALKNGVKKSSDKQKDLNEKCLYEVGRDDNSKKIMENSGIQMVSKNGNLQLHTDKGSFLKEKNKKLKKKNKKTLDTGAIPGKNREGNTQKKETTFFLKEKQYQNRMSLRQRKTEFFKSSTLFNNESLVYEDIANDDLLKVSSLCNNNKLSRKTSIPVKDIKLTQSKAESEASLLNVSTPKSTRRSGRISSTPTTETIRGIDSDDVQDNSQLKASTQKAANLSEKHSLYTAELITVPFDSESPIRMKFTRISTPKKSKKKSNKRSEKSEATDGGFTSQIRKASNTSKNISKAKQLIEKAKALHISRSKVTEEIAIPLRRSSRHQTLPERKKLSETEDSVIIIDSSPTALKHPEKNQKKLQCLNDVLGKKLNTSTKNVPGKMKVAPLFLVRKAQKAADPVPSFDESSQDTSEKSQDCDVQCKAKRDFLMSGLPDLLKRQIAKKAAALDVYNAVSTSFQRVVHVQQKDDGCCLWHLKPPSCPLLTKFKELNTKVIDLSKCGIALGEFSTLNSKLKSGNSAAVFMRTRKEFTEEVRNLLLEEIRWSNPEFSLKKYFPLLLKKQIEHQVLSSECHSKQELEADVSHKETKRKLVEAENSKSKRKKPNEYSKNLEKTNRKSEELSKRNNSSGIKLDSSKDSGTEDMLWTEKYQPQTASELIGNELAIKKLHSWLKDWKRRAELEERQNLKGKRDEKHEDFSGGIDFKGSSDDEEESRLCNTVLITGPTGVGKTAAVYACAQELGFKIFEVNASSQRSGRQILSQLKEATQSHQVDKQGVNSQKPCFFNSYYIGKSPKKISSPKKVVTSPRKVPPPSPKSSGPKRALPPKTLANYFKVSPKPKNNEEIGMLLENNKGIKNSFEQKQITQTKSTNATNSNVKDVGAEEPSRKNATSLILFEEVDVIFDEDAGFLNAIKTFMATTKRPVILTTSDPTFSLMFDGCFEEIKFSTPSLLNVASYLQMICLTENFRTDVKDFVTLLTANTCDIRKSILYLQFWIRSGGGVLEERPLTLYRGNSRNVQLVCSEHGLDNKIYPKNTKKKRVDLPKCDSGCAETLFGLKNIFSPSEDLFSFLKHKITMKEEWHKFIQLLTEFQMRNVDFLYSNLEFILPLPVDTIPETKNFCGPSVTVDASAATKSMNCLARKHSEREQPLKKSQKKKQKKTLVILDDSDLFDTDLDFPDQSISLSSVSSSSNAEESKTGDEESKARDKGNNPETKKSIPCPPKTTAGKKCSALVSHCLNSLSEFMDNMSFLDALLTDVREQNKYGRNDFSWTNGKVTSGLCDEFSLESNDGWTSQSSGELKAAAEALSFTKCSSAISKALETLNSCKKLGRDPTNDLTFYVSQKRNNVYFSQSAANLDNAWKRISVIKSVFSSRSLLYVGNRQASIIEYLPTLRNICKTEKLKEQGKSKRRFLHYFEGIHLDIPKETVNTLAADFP
ELG1-Luc MMS = confirmation of human ELG1 repair inhibitors, MMS stimulated; HEK293T luciferase-tagged ELG1 level, MMS stimulated; Potency, µM (titrated, usually from 46.1 µM), inactives show at the highest dose activity change, negative = inhibition, hits mostly inhibitors; shares compounds with ELG1 DNA repair; AID 624249; 53% of 670 active; note: % is set by controls: 0 for no effect and ±100 for the full control effect; nearly all actives have a fitted effect of over 60% in size
ELG1 5-FU = qHTS screen for small molecules that inhibit ELG1-dependent DNA repair: Hit Confirmation with 5FU Viability; cell viability with 5-FU, ELG1-dependent repair; shares compounds with ELG1 DNA repair; 670 tested, under 10 active; Potency, µM (top dose mostly 46.1 µM), without a hit: at the top dose activity change, negative = viability loss, most hits filed as cytotoxic;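 note: ELG1-luc HEK293T cells cotreated with 5-fluorouridine at 10 µM final; viability measured 16 h after compound addition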
ELG1 MMS viab = qHTS screen for small molecules that inhibit ELG1-dependent DNA repair: Hit Confirmation with MMS Viability; shares compounds with ELG1 DNA repair; Cell viability with MMS, ELG1-dependent DNA repair; Potency, µM (series often up to 46.1 µM), inactives show at the top dose activity change, negative = viability loss, usual class: cytotoxic; 33% of 670 active;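 note: ELG1-luc HEK293T cells co-treated with 10 µM MMS; viability read 16 h after compound addition; % is set by controls: 0 for no effect and ±100 for the full control effect; nearly all actives have a fitted effect of over 60% in size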
Cell viab unstim = qHTS screen for small molecules that inhibit ELG1-dependent DNA repair: Hit Confirmation with Unstimulated Viability Assay | 8% of 900 active | shares compounds with ELG1 DNA repair | Potency, µM (highest dose often 45.9 µM), without a hit: at the highest dose activity change, negative = loss of viability, hits mostly cytotoxic | cell viability counter-screen, unstimulated, luminescence | AID 624252, 2012;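 note: compound exposure lasted 16 hours before reading; % is set by controls: 0 for no effect and ±100 for the full control effect; nearly all actives have a fitted effect of over 55% in size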
FLuc enzyme = qHTS screen for small molecules that inhibit ELG1-dependent DNA repair: Hit Confirmation in Biochemical Luciferin Assay | AID 624253, 2012 | 10% of 350 active | shares compounds with ELG1 DNA repair | purified firefly luciferase, luminescence counter-screen | Potency, µM (highest dose often 57.5 µM), for inactives: at the top dose activity, negative = inhibition, most hits filed as inhibitors; note: % is set by controls: 0 for no effect and ±100 for the full control effect
Active calls of the source: *; ? = inconclusive; · = no result given; [ ] = remark or other dose. Only some compounds are listed: those with a hit (about 3.7% of all), similar ones and a draw of the others. Calls come from the whole dose curve; as a rule, active = well fitted curve in the direction sought with a large enough effect; inconclusive = small, poorly fitted or top-dose-only effect, or another doubt; inactive = no such curve, though single readings can be large; an effect the other way counts as inactive or inconclusive. Potency is the fitted concentration of half-maximal effect.

SMILES	ELG1 DNA repair	Nrf2 block	Nrf2 activator	A549 viability	ELG1 FLuc counter	ELG1 Luc conf	ELG1-Luc MMS	ELG1 5-FU	ELG1 MMS viab	Cell viab unstim	FLuc enzyme
O=C(Nc1cccnc1)c1sc(Nc2ccccc2F)nc1-c1ccccc1	?	-20%	0%	-15%	·	·	·	·	·	·	·
O=c1n(Cc2cccc(F)c2)c2ccccc2c2nc(-c3ccccc3)nn12	·	-5%	0%	-3%	·	·	·	·	·	·	·
COc1cc(/C=N/NC(=O)c2ccc(CN3c4cccc5cccc(c45)S3(=O)=O)cc2)cc(OC)c1O	3.3µM*	-27%	-1%	1%	·	3.5µM*	22µM*	?	25µM*	?	·
CCOCCOC(=O)c1[nH]c2c(c1C)C(=O)CC(c1cc(OC)c(OC)c(OC)c1)C2 (configuration not stated)	4.1µM*	23µM*	1%	-8%	·	10µM*	6.3µM*	-5%	?	?	·
COC(=O)c1ccc2c(=O)n(CCCCCC(=O)N3CCN(c4ccc(Cl)cc4)CC3)c(=O)[nH]c2c1	·	·	4%	11%	·	·	·	·	·	·	·
Cc1cccc(NC(=O)CSc2nc3ccccc3o2)c1	?	?	3%	-5%	67%	·	·	·	·	16%	-6%
CCOc1ccc(NC(=O)CSc2oc(-c3ccco3)nc2S(=O)(=O)c2ccccc2)cc1	·	5%[9.27 µM]	9%	-16%	·	·	·	·	·	·	·
COc1ccccc1N1CCN(CC(=O)Nc2ccccc2C(=O)NC(C)c2ccccc2)CC1 (configuration not stated)	2.9µM*	-25%	0%	-4%	·	7.9µM*	7%	?	-3%	?	·
CC(=O)Nc1nonc1-c1nc2ccccc2n1CCC(C)C	?	3%	0%	1%	·	·	·	·	·	·	·
COc1ccc(CCNc2nc(-c3cccnc3)nc3ccccc23)cc1OC	2.6µM*	-19%	6%	-15%	14%	3.2µM*	13µM*	?	?	?	?
Nc1cc(=O)[nH]c(SCc2ccc(Cl)cc2Cl)n1	4.1µM*	?	4%	-6%	·	-12%	2.8µM*	6%	4µM*	-7%	·
CC(NC(=O)c1ccccc1NC(=O)CN1CCN(c2ccccc2O)CC1)c1ccccc1 (configuration not stated)	2.3µM*	?	2%	-13%	·	5.6µM*	?	?	?	-18%	·
COc1ccc(NC(=O)CCSc2nc(C)cs2)cc1	?	6%	3%	4%	·	·	·	·	·	·	·
CC(C)(C)OC(=O)[C@H](Cc1ccccc1)NC(=O)c1nc[nH]c1C(=O)NCc1ccccc1	-15%	-15%	6%	-4%	·	·	·	·	·	·	·
Cc1cccc(N2CCN(C(=O)c3cn(C4CCCCC4)c(=O)c4c3c3ccccc3n4C)CC2)c1C	·	-11%	0%	-2%	·	·	·	·	·	·	·
O=C(CC1OC(=O)c2ccccc21)Nc1cc(Cl)ccc1N1CCOCC1 (configuration not stated)	4.1µM*	-30%	0%	-2%	·	?	-1%	4%	2%	-7%	·
COc1ccc(-c2cc(C(F)F)n3ncc(C(=O)Nc4cccc(S(=O)(=O)N5CCOCC5)c4)c3n2)cc1	3.7µM*	?	3%	-3%	·	?	22%	12%	-5%	-13%	·
Cc1sc2ncnc(N(C)Cc3ccco3)c2c1C	-19%	?	15%	-4%	·	·	·	·	·	·	·
CC1(C)Cc2c(C#N)c(SCCOc3ccccc3)nc(N3CCOCC3)c2CO1	2.5µM*	?	0%	-16%	·	3.5µM*	?	?	-9%	?	·
CC(C)c1nc2sc3c(NCc4ccco4)ncnc3c2c2c1COC(C)(C)C2	?	?	3%	-1%	21%	11µM*	13%	?	-2%	?	-3%
CC(C)(C)c1ccc(C(=O)NNc2ncccc2-n2cccc2)cc1	3.3µM*	17%	8%	4%	·	6%	30%	-6%	-2%	-2%	·
O=C(Nc1ccc(Cl)cc1)c1nc[nH]c1C(=O)NCCCCNC(=O)c1[nH]cnc1C(=O)Nc1ccc(Cl)cc1	2.9µM*	?	-1%	-13%	·	2.5µM*	11µM*	-4%	25µM*	?	·
Cc1cc2ncc(-c3ccccc3)nc2cc1C	?	?	16%	-1%	·	·	·	·	·	?	·
COc1ccc(Cl)c2sc(N(CCN(C)C)C(=O)c3ccc4c(c3)OCCO4)nc12	15%	-12%	0%	3%	·	·	·	·	·	·	·
Cc1ccc(S(=O)(=O)N(C)C)cc1NC(=O)C(C)NC(C)c1cccs1 (configuration not stated)	?	?	0%	9%	·	·	·	·	·	·	·
SMILES	ELG1 DNA repair	Nrf2 block	Nrf2 activator	A549 viability	ELG1 FLuc counter	ELG1 Luc conf	ELG1-Luc MMS	ELG1 5-FU	ELG1 MMS viab	Cell viab unstim	FLuc enzyme
CC(=O)c1cc2c(cc1NC(=O)CSc1nc3ccccc3o1)OCO2	?	22%	?	-2%	67%	·	·	·	·	10%	4%
O=C(O)c1ccc(N2CC3CC(C2)c2cccc(=O)n2C3)c(NC(=S)Nc2ccc(Br)cc2)c1 (configuration not stated)	-1%	-12%	-1%	5%	·	·	·	·	·	·	·
COc1ccc(N2CCCC2)c(NC(=O)c2ccc(Br)o2)c1	-26%	-14%	5%	-12%	·	·	·	·	·	·	·
COc1ccc(-c2nnc(CSc3nc4ccccc4c(=O)n3CC(C)C)o2)cc1OC	?	-24%	3%	2%	·	·	·	·	·	·	·
Cc1ccc(NC(=O)Cn2cnc3ccccc32)cc1C	4.6µM*	-21%	0%	7%	·	4%	?	-8%	?	?	·
Cc1ccc(C)c(N2CCN(C(=O)CCc3nc(-c4cccc(Cl)c4)no3)CC2)c1	?	?	6%	-1%	·	·	·	·	·	-7%	·
CCOC(=O)N1CCC(NS(=O)(=O)c2ccc3c(c2)oc(=O)n3C)CC1	-1%	-17%	0%	-1%	·	·	·	·	·	·	·

Screening data deposited in PubChem by National Center for Advancing Translational Sciences (NCATS).
